Experiment [1] is described as follows: NCI Yeast Anticancer Drug Screen. Data for the rad50 strain (AID 155).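 Also: 0% = growth of vehicle-only cultures of the same strain.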 To be noted: S. cerevisiae rad50 strain growth inhibition; at 50.0 µM; active compounds read high. In outline:
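Yeast carrying a defined DNA repair defect were exposed to test compounds, and growth was compared with vehicle-treated controls to give percent inhibition.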

Experiment [2] in a line: NCI Yeast Anticancer Drug Screen. Data for the mec2-1 strain (AID 157). The settings on record: S. cerevisiae mec2-1 strain, at 50.0 µM, active compounds read high. In outline: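 Strain: mec2-1 (DNA repair/cell cycle alteration). Compound exposure, then growth measured; inhibition expressed relative to vehicle.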
The nature of experiment [3]: NCI Yeast Anticancer Drug Screen. Data for the sgs1 mgt1 strain (AID 161).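 Also: 0% = growth of cultures given vehicle only.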 To be noted: S. cerevisiae sgs1 mgt1 strain, at 50.0 µM, active compounds read high. In outline:
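Mutant yeast exposed to compound; growth scored against vehicle-only wells.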

The nature of experiment [4]: NCI Yeast Anticancer Drug Screen. Data for the cln2 rad14 strain (AID 165).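 Also: 0% = growth equal to vehicle treated cultures.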 To be noted: S. cerevisiae cln2 rad14 strain, at 50.0 µM, active compounds read high. In outline: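 Compounds are applied to the cln2 rad14 yeast strain, and growth is then compared with that of vehicle-treated cultures to give inhibition.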
A short description of experiment [5]: NCI Yeast Anticancer Drug Screen. Data for the bub3 strain (AID 167). To be noted: S. cerevisiae bub3 mutant strain, at 50.0 µM, active compounds read high. The method in brief:
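Compounds were applied to a genetically altered yeast strain carrying a cell-cycle control defect. Growth inhibition was scored against vehicle-treated controls.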

A short description of experiment [6]: NCI Yeast Anticancer Drug Screen. Data for the mlh1 rad18 strain (AID 175). To be noted: S. cerevisiae mlh1 rad18 strain growth inhibition; at 50.0 µM; active compounds read high. In outline: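 Read-out is yeast growth inhibition, calculated against vehicle-only controls. The compound was applied to a strain engineered with DNA damage repair alterations.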

The panel holds about 79,000 compounds, 15% with a hit somewhere; the sample as a whole holds those more often. Values without a mark were called inactive. The source made the active and inactive calls. Rule as the data show it: active = growth inhibition above about 70%; inactive = the rest.

On to `O=C(O)C1Cc2c([nH]c3ccccc23)C=N1` (stereo unspecified), for which the growth inhibition in experiment [1] was 27.9%; in experiment [2] it was 11.9%; in experiment [3], -2.3%; in experiment [4], 22.2%; in experiment [5] it was 16.4%; in experiment [6] it was 33.8%.

With `C=CC(Br)(CBr)CCC(Cl)C(C)C` (stereo unspecified), the growth inhibition was 86.2% (active) in experiment [1]; 90.7% (active) in experiment [2]; 90.8% (active) in experiment [3]; 91.7% (active) in experiment [4]; 90.3% (active) in experiment [5]; 90.5% (active) in experiment [6].

For `Cc1c(Cl)c2ccccc2n1S(=O)(=O)c1ccccc1`, the growth inhibition in experiment [1] was 38.1%; in experiment [2], -3.55%; in experiment [3] it was 31.2%; in experiment [4], 22.1%; in experiment [5], 10.5%; in experiment [6], 21.9%.

Regarding `COc1ccc(C(=O)N2CCN(C)CC2)cc1OC`, the growth inhibition was 19.1% in experiment [1]; -3.95% in experiment [2]; -8.3% in experiment [3]; 13.4% in experiment [4]; -1.75% in experiment [5]; 4.2% in experiment [6].

Regarding `CCNCC(OC)C(COC)OC(=O)c1ccc([N+](=O)[O-])cc1` (stereo unspecified), the growth inhibition in experiment [1] was 15.1%; in experiment [2] it was -11.6%; in experiment [3], -7.65%; in experiment [4] it was -32.9%; in experiment [5] it was 20.4%; in experiment [6], 7.25%.

In the case of `Cc1nc(NCCNCCO)nc2c1C(=O)Nc1ccccc1N2`, the growth inhibition in experiment [1] is -43.9%; in experiment [2], -50.8%; in experiment [3], -7.65%; in experiment [4], -5.3%; in experiment [5], -3.9%; in experiment [6] it was -38.8%.

With `CCCc1nc(N)[nH]c(=O)c1I`, the growth inhibition was -26% in experiment [1]; -9.1% in experiment [2]; -15.1% in experiment [3]; 5.3% in experiment [4]; 7.8% in experiment [5]; 0.45% in experiment [6].

With `Cc1onc(-c2ccccc2Cl)c1-c1nc2ccccc2c(=O)o1`, the growth inhibition in experiment [1] is 94.1% (active); in experiment [2], 97% (active); in experiment [3] it was 98.5% (active); in experiment [4], 93.2% (active); in experiment [5], 96.8% (active); in experiment [6], 93.5% (active).

Consider `C[C@H](CCC(c1ccccc1)c1ccccc1)[C@H]1CC[C@H]2[C@@H]3CC[C@@H]4C[C@H](O)CC[C@]4(C)C3=CC[C@]12C`, for which the growth inhibition is 1.7% in experiment [1]; -15.3% in experiment [2]; 4.1% in experiment [3]; 24.8% in experiment [4]; -1.75% in experiment [5]; 9.45% in experiment [6].

Regarding `CCOC(=O)c1cc2ccccc2nc1N`, the growth inhibition in experiment [1] is 0%; in experiment [2], 3.45%; in experiment [3], -7.15%; in experiment [4] it was -21.5%; in experiment [5] it was -17.1%; in experiment [6], 1.1%.

`CCOC(=O)CSc1nc(-c2ccc(Cl)cc2)c(C#N)c(=O)[nH]1`: the growth inhibition in experiment [1] was 5.9%; in experiment [2], -0.45%; in experiment [3], 2%; in experiment [4], 27.1%; in experiment [5], 8.85%; in experiment [6], -79%.

For `CN1CCN(C(=S)N(C(=O)c2ccc(Cl)cc2)C2CCCCC2)CC1`, the growth inhibition was -67% in experiment [1]; -53.4% in experiment [2]; -54.8% in experiment [3]; -26.4% in experiment [4]; -66.9% in experiment [5]; -65.7% in experiment [6].

`CC(CCc1ccccc1)NC(=O)c1ccccc1` (stereo unspecified): the growth inhibition in experiment [1] is 5%; in experiment [2] it was -40.1%; in experiment [3] it was -1.45%; in experiment [4] it was 11.2%; in experiment [5], 10.7%; in experiment [6], -16.6%.

Turning to `CC1=CCCCC1`, the growth inhibition in experiment [1] was 3.85%; in experiment [2], 2.8%; in experiment [3], -1.35%; in experiment [4] it was -5.1%; in experiment [5], 8.65%; in experiment [6] it was -7.25%.

`CCN(CC)CCC(=O)c1ccc(Oc2ccc(Cl)cc2)cc1`: the growth inhibition in experiment [1] is 96.8% (active); in experiment [2], 83.8% (active); in experiment [3], 99% (active); in experiment [4] it was 80.2% (active); in experiment [5] it was 98.9% (active); in experiment [6], 99.2% (active).

On to `CN(C)c1ccc(C(=O)O)cc1`, for which the growth inhibition in experiment [1] was -0.75%; in experiment [2], 11.3%; in experiment [3] it was -20.4%; in experiment [4] it was -28.8%; in experiment [5], -17.6%; in experiment [6] it was -16.3%.

As for `Cc1coc2c1C1OC(=O)C3(C/C=C\C(C)C2)OC13` (stereo unspecified), the growth inhibition in experiment [1] was 0.15%; in experiment [2] it was -32.6%; in experiment [3], -2.55%; in experiment [4], -6.3%; in experiment [5] it was -13.9%; in experiment [6] it was -5.95%.

`C=C1C(=O)O[C@H]2/C=C(/C)C3=CC(=O)[C@@](C)(C[C@@H](OC(=O)/C(C)=C\C)C12)O3` (stereo partly specified): the growth inhibition was 73.5% (active) in experiment [1]; 80.8% (active) in experiment [2]; 81.2% (active) in experiment [3]; 64.8% in experiment [4]; 77.9% (active) in experiment [5]; 75.8% (active) in experiment [6].

`O=C(O)c1ccc(CSc2ccccc2C(=O)O)cc1`: the growth inhibition in experiment [1] is 16.4%; in experiment [2] it was -16.6%; in experiment [3], -6.95%; in experiment [4], 15.4%; in experiment [5], -14.7%; in experiment [6], 33.8%.

In the case of `CC(O)(c1ccc(OCCC[N+](C)(C)C)cc1)C(C)(O)c1ccc(OCCC[N+](C)(C)C)cc1` (stereo unspecified), the growth inhibition in experiment [1] was -25.5%; in experiment [2], -17.1%; in experiment [3], -39%; in experiment [4] it was 12.9%; in experiment [5], -16.9%; in experiment [6] it was -27.6%.

`Brc1ccc(Br)s1`: the growth inhibition in experiment [1] was -11.2%; in experiment [2], -0.1%; in experiment [3], -20.4%; in experiment [4] it was -38.3%; in experiment [5], 7.5%; in experiment [6], 0.4%.
